Among the data in PubChem BioAssay (NCATS) are activity, negative = inhibition values, retold here.

The structures appear in SMILES notation. Records with an inconclusive call do not appear. Values without a mark were called inactive. Active and inactive are the calls of the source. Calls come from the whole dose curve; as a rule, active = well fitted inhibition curve with a large enough effect; inconclusive = small, poorly fitted or top-dose-only effect; inactive = flat fitted curve, though single readings scatter.

Lysine-specific demethylase 5B (Homo sapiens), sequence (Q9UGL1 whole entry, looked up): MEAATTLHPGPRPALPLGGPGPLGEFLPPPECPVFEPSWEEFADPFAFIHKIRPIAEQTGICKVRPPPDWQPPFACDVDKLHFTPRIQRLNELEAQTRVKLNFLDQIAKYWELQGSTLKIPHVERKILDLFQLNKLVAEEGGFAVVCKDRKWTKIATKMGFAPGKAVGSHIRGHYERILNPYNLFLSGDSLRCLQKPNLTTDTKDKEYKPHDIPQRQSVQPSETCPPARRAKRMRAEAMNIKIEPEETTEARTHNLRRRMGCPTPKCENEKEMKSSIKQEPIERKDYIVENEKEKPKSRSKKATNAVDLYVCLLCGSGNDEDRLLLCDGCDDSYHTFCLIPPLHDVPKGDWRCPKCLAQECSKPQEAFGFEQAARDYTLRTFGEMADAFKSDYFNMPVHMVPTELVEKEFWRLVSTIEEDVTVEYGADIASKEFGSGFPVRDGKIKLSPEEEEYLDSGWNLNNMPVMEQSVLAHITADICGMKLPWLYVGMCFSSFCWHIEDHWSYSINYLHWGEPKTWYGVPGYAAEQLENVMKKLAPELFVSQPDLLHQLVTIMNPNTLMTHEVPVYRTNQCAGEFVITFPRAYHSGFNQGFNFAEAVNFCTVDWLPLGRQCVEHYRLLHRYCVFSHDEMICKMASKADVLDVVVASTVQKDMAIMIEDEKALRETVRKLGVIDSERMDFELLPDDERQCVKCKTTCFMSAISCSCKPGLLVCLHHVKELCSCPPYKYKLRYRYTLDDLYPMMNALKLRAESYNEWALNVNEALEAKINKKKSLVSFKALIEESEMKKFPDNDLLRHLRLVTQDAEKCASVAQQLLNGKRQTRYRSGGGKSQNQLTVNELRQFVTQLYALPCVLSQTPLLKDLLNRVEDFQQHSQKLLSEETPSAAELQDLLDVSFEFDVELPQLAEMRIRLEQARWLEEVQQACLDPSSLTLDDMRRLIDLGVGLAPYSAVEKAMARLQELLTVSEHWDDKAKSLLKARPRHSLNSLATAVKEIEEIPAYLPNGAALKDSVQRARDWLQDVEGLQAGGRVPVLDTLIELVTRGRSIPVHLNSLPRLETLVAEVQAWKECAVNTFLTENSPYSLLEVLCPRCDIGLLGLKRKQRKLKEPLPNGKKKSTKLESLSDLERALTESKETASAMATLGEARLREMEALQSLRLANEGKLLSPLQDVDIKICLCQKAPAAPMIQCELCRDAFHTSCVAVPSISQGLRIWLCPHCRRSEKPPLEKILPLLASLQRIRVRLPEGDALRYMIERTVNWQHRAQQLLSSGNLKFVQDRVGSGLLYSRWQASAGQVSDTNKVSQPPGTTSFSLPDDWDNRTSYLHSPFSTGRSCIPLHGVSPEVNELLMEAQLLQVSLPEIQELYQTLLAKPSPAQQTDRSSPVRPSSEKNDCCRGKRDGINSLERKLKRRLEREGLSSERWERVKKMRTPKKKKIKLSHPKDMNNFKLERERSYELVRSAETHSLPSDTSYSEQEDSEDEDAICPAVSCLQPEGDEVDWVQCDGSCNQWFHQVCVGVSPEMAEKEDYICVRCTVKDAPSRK

The experiment addresses Lysine-specific demethylase 5B (Homo sapiens) (UniProt Q9UGL1). Description: Optimization screen for KDM5B Histone Demethylases FDH coupled qHTS against the LOPAC library (AID 1347166). Note: 0% is about no effect. To be noted: KDM5B demethylation, FDH-coupled NADH fluorescence (FDH is formaldehyde dehydrogenase); at 57.5 µM (top of the series). Summed up:
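KDM5BDeltaAP (200nM final) in 50mM HEPES pH 7.5, 0.01% Tween-20 was preincubated with compound for 10 min at room temperature. A substrate mix of 12.5uM H3K4Me3, 25uM a-ketoglutarate, ascorbate, Fe2+, NAD+ and formaldehyde dehydrogenase was then added. NADH fluorescence (340/450 nm) was read initially and after 30 min.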
For orientation: Quantitative high-throughput screening tests each substance at several concentrations.
On to `c1ccc2c(c1)CCC[C@H]2Nc1nc2ccccc2[nH]1`, for which the activity, negative = inhibition is -7.62%.

`CC(C)C[C@H](NC(=O)C1OC1C(=O)O)C(=O)NCCCCN=C(N)N` (stereo partly drawn): the activity, negative = inhibition was 0.286%.

For the compound `N[C@H](C(=O)O)[C@H](Cc1ccccc1)C(=O)O`, the activity, negative = inhibition is -9.48%.

Consider `NCCCCN`, for which the activity, negative = inhibition is -1.54%.

`Cc1ccc([N+](=O)[O-])cc1S(=O)(=O)N(C)C`: the activity, negative = inhibition is -0.674%.

As to `CC(N)=O`, the activity, negative = inhibition was -7.02%.

For `CN(C)S(=O)(=O)c1ccc2c(c1)/C(=C/c1cc3c([nH]1)CCCC3)C(=O)N2`, the activity, negative = inhibition is -8.97%.

Consider `CCCCC[C@H](CC(=O)NO)C(=O)N[C@H](C(=O)N1CCC[C@H]1CO)C(C)C`, for which the activity, negative = inhibition is 9.91%.

In the case of `COc1ccc2c(c1)c(CC(=O)O)c(C)n2C(=O)c1ccccc1`, the activity, negative = inhibition is 5.12%.

For `O=c1[nH]c2cc(Cl)ccc2c(O)c1-c1ccc(Oc2ccccc2)cc1`, the activity, negative = inhibition is -28.1%.

Turning to `OCC1NCC(O)C(O)C1O` (stereo not drawn), the activity, negative = inhibition was -3.55%.

In the case of `CC(C)C[C@H](NC(=O)[C@H](O)[C@H](N)Cc1ccccc1)C(=O)O`, the activity, negative = inhibition was -4.3%.

Consider `C=C1C[C@@]23CC[C@H]4[C@@](C)(CCC[C@@]4(C)C(=O)OC4OC(CO)C(O)C(O)C4O)[C@@H]2CC[C@]1(OC1OC(CO)C(O)C(O)C1OC1OC(CO)C(O)C(O)C1O)C3` (stereo partly drawn), for which the activity, negative = inhibition is -7.5%.

Regarding `O=C1OC(=O)C2C3CCC(O3)C12` (stereo not drawn), the activity, negative = inhibition was 3.88%.

As for `NC(=O)c1ccccc1`, the activity, negative = inhibition was 0.361%.

With `CN(C)CCC(c1ccc(Br)cc1)c1ccccn1` (stereo not drawn), the activity, negative = inhibition was -1.47%.

With `Nc1ccc2c3c(cccc13)C(=O)NC2=O`, the activity, negative = inhibition was -16.6%.

On to `CC(=O)SC1CC2=CC(=O)CC[C@]2(C)C2CC[C@@]3(C)C(CC[C@@]34CCC(=O)O4)C12` (stereo partly drawn), for which the activity, negative = inhibition was 0.621%.

For the compound `COc1ccc2c(c1)CCC1C2CC[C@@]2(C)C1CC[C@@H]2NCCCCCCN1C(=O)C=CC1=O` (stereo partly drawn), the activity, negative = inhibition is -20.3%.

Take `Cn1c(=O)c2c(nc(/C=C/c3cccc(Cl)c3)n2C)n(C)c1=O`: the activity, negative = inhibition is -517% (active).

Regarding `CCCCOC(=O)NS(=O)(=O)c1sc(CC(C)C)cc1-c1ccc(Cn2c(CC)nc3c(C)cc(C)nc32)cc1`, the activity, negative = inhibition is -19.3%.

`OC[C@H]1NC[C@@H](O)[C@@H]1O`: the activity, negative = inhibition was 1.64%.

For `N[C@@H](Cc1ccc(F)cc1)C(=O)O`, the activity, negative = inhibition is -14.8%.

Consider `CC(=O)O[C@H]1CC2(C)[C@@H](C[C@@H](O)[C@H]3[C@@]4(C)CC[C@@H](O)[C@@H](C)[C@@H]4CC[C@@]32C)C1=C(CCC=C(C)C)C(=O)O` (stereo partly drawn), for which the activity, negative = inhibition was -4.8%.

Turning to `CCCCCCCCCC[Si](C)(C)CCC(=O)NC(Cc1ccc(C)cc1)c1ccccc1` (stereo not drawn), the activity, negative = inhibition was -3.59%.

For `CCC(=O)N1CCN(C(=O)c2ccccc2)CC1`, the activity, negative = inhibition was 3.19%.

Regarding `Fc1ccc(CN(C2=NCCN2)c2c(Cl)cccc2Cl)cc1`, the activity, negative = inhibition is 2.64%.

Consider `O=C(O)/C=C/c1cnc[nH]1`, for which the activity, negative = inhibition is -28.2%.

As for `COc1cc(CNC(=O)CCCCCCC(C)C)ccc1O`, the activity, negative = inhibition was -17%.

In the case of `C=CC1(C)CC(=O)C2(O)C(C)(O1)C(OC(C)=O)C(O)C1C(C)(C)CCC(O)C12C` (stereo not drawn), the activity, negative = inhibition was -2.72%.

On to `NCCC1CCCC(CCN)N1` (stereo not drawn), for which the activity, negative = inhibition is -5.63%.

`O=c1cc(-c2ccccc2F)[nH]c2cc3c(cc12)OCO3`: the activity, negative = inhibition was -604% (active).

As to `COc1cc(N)c(Cl)cc1C(=O)OCCN1CCCCC1`, the activity, negative = inhibition is -18.2%.

Take `O=C(O)C1CCNCC1`: the activity, negative = inhibition is -5.33%.

Regarding `Cn1ccnc1`, the activity, negative = inhibition is -0.951%.

Consider `O=C(O)[C@H]1NCCC[C@H]1C(=O)O`, for which the activity, negative = inhibition was -4.16%.

As to `Cc1cccc(C)c1OCC(N)C(C)C` (stereo not drawn), the activity, negative = inhibition was -17.4%.

Regarding `CN1C2CCC1CC(OC(c1ccccc1)c1ccccc1)C2` (stereo not drawn), the activity, negative = inhibition was -5.47%.
